This is an account of results in paper PMC5540273 (PLoS ONE, 2017).
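Note: KINOMEscan kinase panel screen.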

This assay concerns FGFR1. The settings on record: concentration: 1 μM, replicates: in singlicate; n = 1.
With `CCS(=O)(=O)c1ccc(OC)c(Nc2nccc(-c3c(-c4cccc(NC(=O)c5c(F)cccc5F)c4)nn4ncccc34)n2)c1` [GSK326180], the “%Inh” value is given as 0%.

In the case of `COc1cc(Nc2nccc(-c3c(-c4cccc(NC(=O)c5c(F)cccc5F)c4)nn4ncccc34)n2)cc(OC)c1OC` [GSK327238], the “%Inh” value is recorded as 66%.

In the case of `COc1ccc(-c2coc3ccc(-c4nnc(SCc5ccc(OC)c(C(F)(F)F)c5)o4)cc23)cc1`, the “%Inh” value came out at 0%.

Consider `Oc1cc(Nc2ccnc3cc(I)ccc23)ccc1F` [GW552771], for which the “%Inh” value worked out at 23%.

With `O=c1[nH]cc(-c2ccc(N3CCOCC3)cc2)c2sc(-c3cn[nH]c3)cc12` [GSK2276055], the “%Inh” value is on record as 0%.

Turning to `FC(F)(F)c1ccc(/C=C/c2cncnc2Nc2ccc3[nH]c(Cc4ccccc4)nc3c2)cc1` [GW709199], the “%Inh” value stood at 20%.

`Nc1ncnc2c1nc(-c1ccccc1)n2-c1ccccc1` [SKF-97293]: the “%Inh” value was 12%.

In the case of `Cn1cc(-c2ccc3c(c2)CCN3C(=O)Cc2cccc(Cl)c2)c2c(N)ncnc21` [GSK2606590], the “%Inh” value was determined as 23%.

Take `Cc1ccc(C(=O)Nc2ccc(Nc3ccnc4cc(-c5nccs5)ccc34)cc2O)cc1.Cl` [GW494702]: the “%Inh” value turned out to be 0%.

As for `COc1cc(Nc2ncc3c(C)nc(-c4cc5ccccc5[nH]4)n3n2)cc(OC)c1OC` [GW869516], the “%Inh” value was determined as 35%.

As for `COc1ccc(CNC(=O)NC2CCN(c3ccnc(Nc4ccc(F)cc4)n3)CC2)cc1` [GSK1379788], the “%Inh” value is 0%.

With `CCn1c(-c2nonc2N)nc2c(C#CC(C)(C)O)nc(OC[C@H](N)c3ccccc3)cc21` [GSK943949], the “%Inh” value is listed as 11%.

As to `Cl.c1ccc(-c2ccc3c(Nc4ccc5[nH]ncc5c4)ccnc3c2)nc1` [GW440137], the “%Inh” value is 14%.

Consider `COc1cccc(-c2ccc3c(NC(=O)C4CC4)n[nH]c3n2)c1` [SB-710903], for which the “%Inh” value amounted to 0%.

For `COc1cccc(C(=O)Nc2cccc(Oc3ccc4nc(NC(=O)C5CC5)cn4n3)c2)c1`, the “%Inh” value is on record as 22%.

Consider `CNC(=O)c1ccccc1Nc1nc(Nc2ccc(N3CCOCC3)cc2)ncc1Cl.Cl` [GSK1576028], for which the “%Inh” value was determined as 99.7%.

As for `O=C(Nc1cccc(Oc2ccc3nc(NC(=O)C4CC4)cn3n2)c1)c1ccccc1C(F)(F)F`, the “%Inh” value amounted to 1%.

As to `Cc1ccc(S(=O)(=O)Nc2ccc(Nc3nccc(Nc4cccc5[nH]ncc45)n3)cc2)cc1` [GSK581271], the “%Inh” value was 0%.

Turning to `Cc1cccc(NC(=O)Nc2ccc(Oc3ncnc4ccn(C)c34)cc2)c1`, the “%Inh” value turned out to be 0%.

In the case of `CC(=O)Nc1nc2cnc(Nc3cc(NC(=O)c4cccc(C5(C#N)CC5)c4Cl)ccc3C)nc2s1`, the “%Inh” value worked out at 2%.

For `COc1cccc(C2=C(Nc3ccc(Cl)c(C(=O)O)c3)C(=O)NC2=O)c1` [SB-390769], the “%Inh” value was 8%.

As for `CN(C)S(=O)(=O)c1cc(-c2ccc3nccc(-c4cccc(S(N)(=O)=O)c4)c3c2)cnc1N` [GSK1669921], the “%Inh” value came to 0%.

Regarding `O=C(Nc1ccccc1F)NC1CCN(c2ccnc(Nc3ccc(F)cc3)n2)CC1` [GSK1379800], the “%Inh” value came to 0%.

Take `O=C(Nc1n[nH]c2cc(-c3ccoc3)ccc12)C1CC1` [SB-738481]: the “%Inh” value worked out at 0%.

In the case of `CSc1cccc2c(-c3ccncn3)c(-c3ccc(F)cc3)nn12` [GW514786], the “%Inh” value turned out to be 0%.

With `CN(c1ccc(NC(=O)Nc2cc(C(F)(F)F)ccc2F)cc1)c1ccnc(Nc2ccc(S(N)(=O)=O)cc2)n1` [GW809893], the “%Inh” value was found to be 76%.

For `O=C(Nc1cccc(-c2nn3ncccc3c2-c2ccnc(Nc3ccccc3)n2)c1)c1c(F)cccc1F` [GSK198271], the “%Inh” value is recorded as 0%.

As for `c1ccc(-c2n[nH]cc2Nc2ccnc3ccccc23)nc1` [GW694077], the “%Inh” value turned out to be 0%.

For the molecule `Cl.Cl.NCC(C(=O)Nc1cc(Br)c(-c2ccnc3[nH]ccc23)s1)c1ccccc1` (stereo not shown) [GSK1269851], the “%Inh” value is given as 30%.

As for `O=C(Nc1cccc(-c2nn3ccccc3c2-c2ccnc(Nc3cccc(C(F)(F)F)c3)n2)c1)c1c(F)cccc1F` [GSK292658], the “%Inh” value is 0%.

For `Cc1ccc(C)c(NC(=O)NC2CCN(c3ccnc(Nc4ccc(F)cc4)n3)C2)c1` (stereo not shown) [GSK1379720], the “%Inh” value amounted to 0%.

For the molecule `COCCOCCOc1cc2ncc3c4ccc(C#N)cc4[nH]c3c2cc1OC`, the “%Inh” value came out at 0%.

On to `CN1CCN(Cc2cccc(-c3ccc4c(Nc5ccc(Oc6ccccc6)cc5)ccnc4c3)c2)CC1` [GW578342], for which the “%Inh” value amounted to 22%.

On to `Cl.Cl.NCC(NCc1ccc(-c2ccnc3[nH]ccc23)s1)c1ccccc1` (stereo not shown) [GSK1321565], for which the “%Inh” value came out at 4%.

Consider `Cn1cc(-c2ccc3c(c2)CCN3C(=O)Cc2cccc(F)c2)c2c(N)ncnc21` [GSK2603358], for which the “%Inh” value was 0%.

Regarding `Clc1ccc(-c2nn3ncccc3c2-c2ccnc(Nc3ccc4c(c3)OCCO4)n2)cc1` [GW829116], the “%Inh” value amounted to 0%.

Take `Nc1ncc(-c2cccnc2)c2scc(-c3ccc4c(c3)CCN4C(=O)Cc3ccccc3)c12` [GSK683281]: the “%Inh” value came out at 31%.
